Screens deposited in PubChem by several laboratories.
VHR inh abs = DUSP3 (human) phosphatase inhibition; P51452; recombinant VHR phosphatase, pNPP absorbance; inhibition, % at 13.3 µM; actives 0.52% (n = 290,000); AID 1654; in the data active means inhibition above about 50%
Target sequence (P51452 whole entry, looked up): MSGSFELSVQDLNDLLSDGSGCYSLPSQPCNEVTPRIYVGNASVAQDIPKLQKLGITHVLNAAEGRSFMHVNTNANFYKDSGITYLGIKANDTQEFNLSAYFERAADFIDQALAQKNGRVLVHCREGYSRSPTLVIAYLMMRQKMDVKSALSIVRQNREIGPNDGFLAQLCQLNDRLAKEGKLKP
3CLpro inhibitor = SARS-CoV 3CLpro protease inhibition; recombinant SARS-CoV 3CLpro, quenched FRET peptide cleavage; inhibition, % at 6 µM; AID 1706; actives 0.14% (n = 290,000); P0C6X7; in the data active means inhibition above about 12%
Autofluor counter = flagged as autofluorescent in microsphere protease counterscreen; compound autofluorescence counterscreen, microsphere flow cytometry; active compounds read high; fluorescence intensity (no concentration beside the values); actives 3.1% (n = 360,000); AID 624483; in the data active means fluorescence intensity above about 16000; inconclusive means no clear call, values can overlap the other calls
BoNT A protease = BoNT A light chain protease inhibition; inhibition, % at 10 µM; actives 0.17% (n = 360,000); multiplex microsphere protease substrate cleavage, flow cytometry
Anthrax LF prot = inhibitors of Bacillus anthracis lethal factor protease | actives 0.12% (n = 360,000) | multiplex microsphere protease cleavage assay, LF | AID 588501 | P15917 | inhibition, % at 10 µM
BoNT-F LC inh = blocks Botulinum neurotoxin F light chain protease; Multiplex microsphere protease cleavage assay, flow cytometry; actives 0.22% (n = 360,000); inhibition, % at 10 µM; AID 588497; in the data active means inhibition above about 35%, passing the limit was not always enough; inconclusive means no clear call, values can overlap the other calls
A number is an active result; i = inactive; ? = inconclusive; nt = not tested or not shown. Compounds with a hit are over-represented: about 3.9% of the library has one in this group of screens. Unless noted, no stated cut-off is given here; in the data, active means inhibition above about 30%; inconclusive means no clear call, values can overlap the other calls; inactive means below that.

SMILES	VHR inh abs	3CLpro inhibitor	Autofluor counter	BoNT A protease	Anthrax LF prot	BoNT-F LC inh
COc1ccccc1CC(=O)NC1CCCCCC1	i	i	i	i	i	i
CC(=O)c1cccc(NC(=O)Nc2ccc(C(=O)N3CCCC3)cc2)c1	i	i	22040	i	i	i
COc1cc(OC)cc(C(=O)NN2CCCCC2)c1	i	i	25088	i	i	i
CCc1ccccc1OCC(=O)NC1CCCC1	i	i	23047	i	i	i
CCCN(CCC)C(=S)NC(=O)c1ccc(Cl)cc1Cl	i	i	21981	i	i	i
C#CCn1c(S(=O)(=O)Cc2ccccc2Cl)nc(-c2ccccc2)c1-c1ccccc1	i	i	i	i	i	i
COc1ccc(NC(=O)c2cc(C3CCCCN3S(=O)(=O)c3ccc(F)cc3F)on2)c(C)c1 (stereo not given)	nt	nt	i	i	i	i
Cc1occc1C(=O)N1CCCC(CO)(Cc2ccc(F)cc2F)C1 (stereo not given)	i	i	i	i	i	i
COc1ccc(C(CNC(=O)CNC(=O)c2ccccc2Cl)N2CCCC2)cc1 (stereo not given)	nt	nt	i	i	i	i
O=C(NCCc1ccc(O)c(Br)c1)c1ccc(Br)o1	nt	nt	i	i	i	i
CC1(C)C2([N+](=O)[O-])CN3CC1([N+](=O)[O-])CN(C2)C31CCCC1	i	i	17714	?	i	i
COc1cccc(-c2nc(CS(=O)(=O)CC(=O)NCCc3cc(OC)ccc3OC)c(C)o2)c1	i	i	i	i	i	i
NS(=O)(=O)c1ccc(Nc2nc3ccccc3nc2NS(=O)(=O)c2cccc([N+](=O)[O-])c2)cc1	i	i	i	i	i	i
COCC(=O)NC1CCN(C(=O)Nc2ccc(Br)cc2)CC1	i	i	16587	i	i	i
Cc1cccc(C(=O)NCCC(=O)Nc2ccc(F)c([N+](=O)[O-])c2)c1	i	i	i	i	i	i
CCOC(=O)N1CCN(C(=O)c2cnn3c(C(F)F)cc(-c4ccc(C)cc4)nc23)CC1	i	i	i	i	i	i
Cc1ccc(-c2nc(Nc3cccc(O)c3)c3ccccc3n2)cc1	nt	i	i	i	i	?
COC(=O)[C@]1(C)N[C@H](CN(C)S(=O)(=O)c2ccc(C(F)(F)F)cc2)[C@@H]2C(=O)N(C)C(=O)[C@@H]21	nt	nt	i	i	i	i
CCOC(=O)c1oc2ccccc2c1CN1CCOCC1	i	i	21460	i	i	i
COc1ccc(C(=O)N=C2SC3CS(=O)(=O)CC3N2c2ccccc2)cc1OC (stereo not given)	52	i	i	i	i	i
Cc1ccc(OCC(=O)N(Cc2ccc(N(C)C)cc2)C2CCS(=O)(=O)C2)cc1C (stereo not given)	i	i	i	i	i	?
COc1ccc(NC(=O)C2Cc3c(-c4cccc(C(N)=O)c4)ccnc3O2)cn1 (stereo not given)	nt	nt	i	i	i	i
Cc1cc(NC(=O)Cn2ccsc2=N)c([N+](=O)[O-])cc1C	i	i	i	i	i	i
Cc1cccc(CN2CCC(Oc3ccc(C(=O)N4CCCC4)cc3)CC2)n1	i	i	i	i	i	i
Cc1cccc(NC(=S)N2N=CCC2c2ccccc2)c1 (stereo not given)	i	i	17190	i	i	i
SMILES	VHR inh abs	3CLpro inhibitor	Autofluor counter	BoNT A protease	Anthrax LF prot	BoNT-F LC inh
CCn1nnc(NC(=O)CSc2ccc(Cl)cc2)n1	i	i	24449	i	i	i
O=C(O)[C@H](O)[C@@H](O)C(=O)O	nt	nt	i	i	i	i
COc1cc(C(O)c2nc(-c3ccc(F)cc3OC)cs2)ccc1F (stereo not given)	nt	nt	i	i	i	i
CCOC(=O)c1ccc(N2C(=O)CC(Sc3ncccn3)C2=O)cc1 (stereo not given)	i	i	i	i	i	?
Cc1c(NC(=O)c2cc(-n3cnnc3)ccc2Cl)cccc1-c1nc2ccccc2s1	i	i	22973	i	i	i
CC1CCN(CCCn2c(=S)[nH]c3ccc(N4CCOCC4)cc3c2=O)CC1	i	i	22801	i	i	i
O=C(c1cc2cc(Br)ccc2[nH]1)N1CCc2ccccc21	i	i	i	i	i	i
CCOc1ccccc1NC(=O)Nc1cccc(C(C)=O)c1	i	i	23270	i	i	i
O=[N+]([O-])c1ccccc1OCCCN1CCOCC1	i	i	23944	i	i	i
COC(=O)[C@]12CCCCC=C1N(Cc1ccccc1)C(=O)[C@H](CC(=O)NCc1ccccc1)C2	nt	nt	i	i	i	i
COc1ccc(-c2cc(C)no2)cc1S(=O)(=O)NCCCN1CCCCCC1	i	i	i	i	i	i
O=C(NC1(C(F)(F)F)C(=O)Nc2c1c(=O)[nH]c(=O)n2Cc1ccccc1)c1ccc(Cl)cc1Cl (stereo not given)	i	i	16727	i	i	i
O=C(Nc1ccc(F)c(Cl)c1)C1CC(=O)n2c(nc3ccccc32)N1 (stereo not given)	53	i	i	i	i	i
O=C(Nc1ccc2c(c1)OCCO2)C(CCc1ccccc1)N1CCC(Cc2ccccc2)CC1 (stereo not given)	nt	nt	i	i	i	i
Fc1ccccc1CSc1ncnc2c1oc1ccccc12	i	i	19470	i	i	i
CCOc1ccccc1NC(=O)C1CC2CCCC(C1)C2=O (stereo not given)	i	i	23703	i	i	i
O=C1c2cnc3nc(SCc4ccccc4)nn3c2CC2c3ccccc3CCN12 (stereo not given)	i	i	22144	i	i	i
COc1ccc(NC(=O)CSc2n[nH]c(N)n2)c([N+](=O)[O-])c1	i	i	23423	i	i	i
O=C(c1csc2ccccc12)N1CCN(c2ccc(Cl)c(Cl)c2)CC1	i	i	i	i	i	i
COc1ccc(NC(=O)CN(c2cccc(C(F)(F)F)c2)S(C)(=O)=O)cc1OC	i	i	20812	i	i	i
N#CCCSCc1ccc(C(=O)O)o1	i	i	i	i	i	i
CCCc1cc(=O)[nH]c(SCc2nc3ccccc3s2)n1	i	i	19993	i	i	i
Cc1cc(-c2nnc(SCC(=O)Nc3nc(-c4ccccc4)cs3)o2)no1	i	i	i	i	i	i
COc1ccc2c(c1)c1ncn(CCN3CCCC3)c(=O)c1n2C	i	i	21856	i	i	i
C[C@H](NC(=O)c1ncn2c1C(=O)N(C)CC2)C(=O)OC(C)(C)C	nt	nt	i	i	i	i
SMILES	VHR inh abs	3CLpro inhibitor	Autofluor counter	BoNT A protease	Anthrax LF prot	BoNT-F LC inh
S=c1[nH]nc(C2CC2c2ccc(Cl)cc2)n1-c1ccc(Cl)cc1 (stereo not given)	i	i	i	i	i	i
CC(C)CNC(=O)C(=O)NNC(=O)C1CCCCC1	i	i	21511	i	i	i
CCC(C)(C(=O)NC1CCCC1)N(Cc1ccco1)C(=O)c1ccccn1 (stereo not given)	i	i	i	i	i	i
Cc1ccc(-n2c(C)cc(/C=N/NC(=O)c3ccncc3)c2C)cc1C	i	i	i	i	i	i
CCOC(=O)N1CCC(NC(=O)C2CCN(c3ccc(N4CCOCC4)nn3)CC2)CC1	i	i	23805	i	i	i
COC(=O)CNC(=O)c1c(-c2c(Cl)cccc2Cl)noc1C	i	i	23118	i	i	i
COc1ccc(CC(=O)NCCN2CCOCC2)cc1	i	i	i	i	i	i
